Inconclusive results are not listed. Active and inactive are the calls of the source. Calls follow the shape of the dose curve; as a rule, active = well fitted curve in the direction sought with a large enough effect in the repeat runs; inconclusive = weak or mixed curves; inactive = no such curve, though single readings can be large; an effect the other way counts as inactive or inconclusive.
Key:
[1] = qHTS RealTime-Glo MT Cell Viability Assay in HEK293 cells - 0 hour (AID 1224880); conditions: RealTime-Glo luminescence; series mostly up to 76.8 µM; also: top concentration of the series differs between compounds; nearly all actives have a fitted effect of over 45% in size
Method in brief: (§1)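 Luminescence readout at each listed time point; HEK293, 600 cells/well, RealTime-Glo MT reagent added with cells; compounds pinned (23 nL in DMSO) after 5 h at 37 C; continuous culture at 37 C.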

[2] = A CellTox Green Cytotoxicity Assay to monitor cytotoxicity in HEK293 cells - 32 hour (AID 1224881); conditions: CellTox Green fluorescence; series mostly up to 76.8 µM; also: nearly all actives have a fitted effect of over 40% in size
Method in brief: (§2)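 Read-out: fluorescence of a cell-impermeant cyanine dye staining DNA of dead cells, proportional to cytotoxicity. HEK293, 600 cells/well with reagent, compound (23 nL DMSO) added after 5 h; reads at 0, 8, 16, 24, 32, 40 h.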

[3] = A CellTox Green Cytotoxicity Assay to monitor cytotoxicity in HepG2 cells - 0 hour (AID 1224882); conditions: CellTox Green fluorescence; series mostly up to 76.8 µM; also: nearly all actives have a fitted effect of over 35% in size
Method in brief: (§3)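 HepG2, 600 cells/well premixed w/ CellTox Green; 5 h settle, 37 C/5% CO2; pintool cpd add (DMSO); 37 C, 40 h; fluorescence read at 0, 8, 16, 24, 32, 40 h.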

[4] = A CellTox Green Cytotoxicity Assay to monitor cytotoxicity in HepG2 cells - 32 hour (AID 1224883); conditions: CellTox Green fluorescence; series mostly up to 76.8 µM; also: nearly all actives have a fitted effect of over 50% in size
Method in brief: as §3

[5] = A CellTox Green Cytotoxicity Assay to monitor cytotoxicity in HEK293 cells - 8 hour (AID 1224884); conditions: CellTox Green fluorescence; series mostly up to 76.8 µM; also: nearly all actives have a fitted effect of over 35% in size
Method in brief: as §2

[6] = qHTS RealTime-Glo MT Cell Viability Assay in HepG2 cells - 16 hour (AID 1224885); conditions: RealTime-Glo luminescence; series mostly up to 76.8 µM; also: nearly all actives have a fitted effect of over 50% in size
Method in brief: (§4)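 Tox21 10K library screened in qHTS format on HepG2 cells carrying RealTime-Glo reagents. Compounds were added after a 5 h preincubation, and the luminescent signal from continuous culture was measured repeatedly during 40 h treatment.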

[7] = qHTS RealTime-Glo MT Cell Viability Assay in HEK293 cells - 24 hour (AID 1224886); conditions: RealTime-Glo luminescence; series mostly up to 76.8 µM; also: top concentration of the series differs between compounds; nearly all actives have a fitted effect of over 50% in size
Method in brief: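 Luminescence generated by NanoLuc from substrate produced by living HEK293 cells served as the viability signal. Each value reflects the reading at its stated time point during continuous 40 h compound exposure at 37 C.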

[8] = qHTS RealTime-Glo MT Cell Viability Assay in HEK293 cells - 8 hour (AID 1224887); conditions: RealTime-Glo luminescence; series mostly up to 76.8 µM; also: top concentration of the series differs between compounds; nearly all actives have a fitted effect of over 50% in size
Method in brief: as §1

[9] = A CellTox Green Cytotoxicity Assay to monitor cytotoxicity in HEK293 cells - 16 hour (AID 1224888); conditions: CellTox Green fluorescence, hits give high values; series mostly up to 76.8 µM; also: nearly all actives have a fitted effect of over 35% in size
Method in brief: as §2

[10] = qHTS RealTime-Glo MT Cell Viability Assay in HepG2 cells - 0 hour (AID 1224889); conditions: RealTime-Glo luminescence; series mostly up to 76.8 µM; also: nearly all actives have a fitted effect of over 50% in size
Method in brief: as §4
% is scaled to controls: 0 for no effect and ±100 for the full control effect.

CCn1ccc(NS(=O)(=O)c2ccc(N)cc2)nc1=O
inactive: Potency [1] | Potency [2] | outcome [3] | Potency [4] | Potency [5] | outcome [6] | Potency [7] | Potency [8]

CCCCNC1CC(C)(C)NC(C)(C)C1
inactive: Potency [1] | Potency [2] | outcome [3] | Potency [4] | Potency [5] | outcome [6] | Potency [7] | Potency [8] | outcome [9]

COc1cc(N)ccc1C
inactive: Potency [1] | Potency [2] | outcome [3] | Potency [4] | Potency [5] | outcome [6] | Potency [7] | Potency [8] | outcome [9] | Potency [10]

O=S(=O)(O)c1ccc2cc(O)c(S(=O)(=O)O)cc2c1
inactive: Potency [1] | Potency [2] | outcome [3] | Potency [4] | Potency [5] | outcome [6] | Potency [7] | Potency [8] | outcome [9] | Potency [10]

O=C(OCC(COC(=O)c1cccnc1)(COC(=O)c1cccnc1)COC(=O)c1cccnc1)c1cccnc1
inactive: Potency [1] | Potency [2] | outcome [3] | Potency [4] | Potency [5] | outcome [6] | Potency [7] | Potency [8] | outcome [9]

C=Cc1ccccn1
inactive: Potency [1] | Potency [2] | outcome [3] | Potency [4] | Potency [5] | outcome [6] | Potency [7] | Potency [8] | outcome [9] | Potency [10]

Cc1cccc(OCC(O)CNC(C)(C)C)c1C (configuration not stated)
inactive: Potency [1] | Potency [2] | outcome [3] | Potency [4] | Potency [5] | outcome [6] | Potency [7] | Potency [8] | outcome [9] | Potency [10]

O=P(O)(O)OP(=O)(O)O
inactive: Potency [1] | Potency [2] | outcome [3] | Potency [4] | Potency [5] | outcome [6] | Potency [7] | Potency [8] | outcome [9] | Potency [10]

CCCCOC(=O)c1ccccc1
inactive: Potency [1] | Potency [2] | outcome [3] | Potency [4] | Potency [5] | outcome [6] | Potency [7] | Potency [8] | outcome [9] | Potency [10]

C=C(C)C(=O)OCCOP(=O)(O)OCCOC(=O)C(=C)C
inactive: Potency [1] | Potency [2] | outcome [3] | Potency [4] | Potency [5] | outcome [6] | Potency [7] | Potency [8] | outcome [9]

c1ccc2nccnc2c1
inactive: Potency [1] | Potency [2] | outcome [3] | Potency [4] | Potency [5] | outcome [6] | Potency [7] | Potency [8] | outcome [9] | Potency [10]

COCCc1ccc(OCC2CO2)cc1 (configuration not stated)
inactive: Potency [1] | Potency [2] | outcome [3] | Potency [4] | Potency [5] | outcome [6] | Potency [7] | Potency [8] | outcome [9] | Potency [10]

CCCCCCCCOS(=O)(=O)O
inactive: Potency [1] | Potency [2] | outcome [3] | Potency [4] | Potency [5] | outcome [6] | Potency [7] | Potency [8] | outcome [9] | Potency [10]

C=C(C)C(=O)OCCN(CC)CC
inactive: Potency [1] | Potency [2] | outcome [3] | Potency [4] | Potency [5] | outcome [6] | Potency [7] | Potency [8] | outcome [9]

O=C(NCC(O)CO)c1c(I)c(C(=O)NCC(O)CO)c(I)c(N(CCO)C(=O)CO)c1I (configuration not stated)
inactive: Potency [1] | Potency [2] | outcome [3] | Potency [4] | Potency [5] | outcome [6] | Potency [7] | Potency [8] | outcome [9]

N[C@@H](COP(=O)(O)O)C(=O)O
inactive: activity change, negative = cytotoxicity [1] 12.6% [at 15.8 µM] | cytotoxicity increase [2] -6.18% [at 15.8 µM] | cytotoxicity [3] 0.162% [at 15.8 µM] | cytotoxicity increase [4] -0.733% [at 15.8 µM] | cytotoxicity increase [5] -2.54% [at 15.8 µM] | activity change, negative = cytotoxic [6] 1.13% [at 15.8 µM] | activity change, negative = cytotoxicity [7] 1.75% [at 15.8 µM] | activity change, negative = cytotoxicity [8] 10.1% [at 15.8 µM] | activity change [9] -5.61% [at 15.8 µM]

C[C@H](CCC(=O)O)[C@H]1CC[C@H]2[C@@H]3C(=O)C[C@@H]4CC(=O)CC[C@]4(C)[C@H]3CC(=O)[C@]12C
inactive: Potency [1] | Potency [2] | outcome [3] | Potency [4] | Potency [5] | outcome [6] | Potency [7] | Potency [8] | outcome [9] | Potency [10]

O=C(OCc1ccccc1)C(=O)OCc1ccccc1
inactive: Potency [1] | Potency [2] | outcome [3] | Potency [4] | Potency [5] | outcome [6] | Potency [7] | Potency [8] | outcome [9] | Potency [10]

CNS(=O)(=O)CCc1ccc2[nH]cc(C3CCN(C)CC3)c2c1
inactive: Potency [1] | Potency [2] | outcome [3] | Potency [4] | Potency [5] | outcome [6] | Potency [7] | Potency [8] | outcome [9] | Potency [10]

CCNC(=O)C1CC(C)CCC1C(C)C (configuration not stated)
inactive: Potency [1] | Potency [2] | outcome [3] | Potency [4] | Potency [5] | outcome [6] | Potency [7] | Potency [8] | outcome [9] | Potency [10]

CCCCC(CC)COCCO (configuration not stated)
inactive: Potency [1] | Potency [2] | outcome [3] | Potency [4] | Potency [5] | outcome [6] | Potency [7] | Potency [8] | outcome [9] | Potency [10]

— PubChem BioAssay (Tox21)
